According to PubChem BioAssay:
The source made the active and inactive calls. Unless noted, the rule behind the calls is not given here.

Experiments:
[1] = tested on: XIP peptide (Xip251-270) binding; assay: XIP fragment 251-270 binding compounds – biochemical, small-molecule microarray, fluorescence 635/667 nm, 0.1 µg/mL protein, primary screen (AID 1182); settings: fluorescent protein binding, 635 nm, higher = more signal, called active from +8 up or from −8 down
XIP peptide (Xip251-270) = assay: compounds binding XIP fragment 251-270 – biochemical, small-molecule microarray, fluorescence 635/667 nm, 0.5 µg/mL protein, primary screen (AID 1183); settings: fluorescence 635 nm, higher = more signal
[2] = blood-stage malaria parasite viability loss – strain 3D7, DAPI fluorescence, 100 nL, primary screen (AID 1184);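 note: parasites grown inside human red blood cells in medium with human serum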; settings: P. falciparum 3D7 growth, 3 d, higher = more signal
[3] = target: Homeobox protein Hox-A13 (Mus musculus) (UniProt Q62424); assay: disruptors of Hoxa13 oligonucleotide interaction – biochemical, fluorescence polarization, labeled oligonucleotide, primary screen (AID 1185); settings: Hoxa13:DNA binding, 15 min, higher = more signal, called active from +8 up or from −8 down
Chain of Homeobox protein Hox-A13 (Mus musculus) (Q62424 whole entry, looked up): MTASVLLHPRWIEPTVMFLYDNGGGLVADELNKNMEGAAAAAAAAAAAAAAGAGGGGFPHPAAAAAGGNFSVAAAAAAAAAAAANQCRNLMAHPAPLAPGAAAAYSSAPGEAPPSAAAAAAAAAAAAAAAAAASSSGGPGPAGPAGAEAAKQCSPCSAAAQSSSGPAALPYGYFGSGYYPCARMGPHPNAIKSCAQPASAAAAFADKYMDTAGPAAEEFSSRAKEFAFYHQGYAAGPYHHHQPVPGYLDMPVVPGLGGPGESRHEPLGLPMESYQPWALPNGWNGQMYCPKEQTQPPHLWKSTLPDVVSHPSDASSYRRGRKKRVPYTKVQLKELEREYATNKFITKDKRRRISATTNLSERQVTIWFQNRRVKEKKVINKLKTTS

[4] = blockers of DNA damage checkpoint Chk1 activation – imaging, HeLa, hydroxyurea, phospho-Chk1 antibody, percent positive cells, primary screen (AID 1186); settings: hydroxyurea-induced phospho-Chk1 immunofluorescence imaging, higher = more signal
[5] = blockers of DNA damage checkpoint Chk1 activation – imaging, HeLa, hydroxyurea, phospho-Chk1 nuclear intensity, primary screen (AID 1187); settings: hydroxyurea-induced phospho-Chk1 immunofluorescence imaging, higher = more signal

| Compound | composite z-score [1] | composite z-score (XIP peptide (Xip251-270)) | z-score [2] | z-score [3] | z-score [4] | z-score [5] |
| --- | --- | --- | --- | --- | --- | --- |
| CCOC(=O)C1=C[C@@H](C(C)(C)C)N(S(=O)(=O)c2ccc(C)cc2)[C@H]1c1ccc(F)cc1 | 0.475 (inactive) | 0.106 | -1.92 | -0.636 (inactive) | -0.324 (inactive) | -0.725 (inactive) |
| COC(=O)[C@@]1(Cc2ccc(F)cc2)[C@H]2c3cc(C(=O)N4CCCC4)n(CCCNc4ncc(C(F)(F)F)cc4Cl)c3C[C@H]2CN1C(=O)c1ccccc1 | 0.1 (inactive) | 0.716 | -1.41 | -4.2 (inactive) | 0.919 (inactive) | 0.259 (inactive) |
| CC1(C)[C@@H]2CC(C(O)C3C=CC4C(=O)N(c5ccccc5)C(=O)C4N3Nc3ccc([N+](=O)[O-])cc3)=C[C@H]1C2 (stereo partly specified) | 0.19 (inactive) | 0.797 | -0.545 | -2.94 (inactive) | 0.0793 (inactive) | -0.261 (inactive) |
| CC(C)C(O)C1C=CC2C(=O)N(c3ccccc3)C(=O)C2N1Nc1ccc([N+](=O)[O-])cc1 (stereo unspecified) | -0.354 (inactive) | -0.266 | 0.935 | -3.78 (inactive) | 0.659 (inactive) | -0.404 (inactive) |
| CN(C)CCCCCCNC(=O)[C@@H]1C[C@@H]2C(=O)N[C@@H](Cc3ccccc3)C(=O)N2[C@@H]1c1ccc(O)cc1 | 0.594 (inactive) | 0.887 | -1.19 | -2.65 (inactive) | -0.165 (inactive) | 0.272 (inactive) |
| COCCOC(=O)N1C(=O)[C@@]2(c3cc(C#CCNC(N)=O)ccc31)[C@H](C(=O)Nc1nc3ccccc3s1)[C@H]1C(=O)O[C@H](c3ccccc3)[C@H](c3ccccc3)N1[C@@H]2c1ccc(OCCO)cc1 | 0.113 (inactive) | -0.221 | 0.764 | 0.886 (inactive) | -0.0719 (inactive) | -0.0419 (inactive) |
| C=C(CCCC)/C(=C/C[C@@H](OC(=O)c1ccncc1)c1ccc(OCCO)cc1)c1cc(C(=O)OC)ccc1OC | 0.35 (inactive) | 0.565 | -2.8 | -3.62 (inactive) | -0.377 (inactive) | 0.106 (inactive) |
| COCCOC(=O)N1C(=O)[C@@]2(c3cc(C#Cc4ccc(OC)cc4)ccc31)[C@H](c1ccc(O)cc1)N1[C@H](c3ccccc3)[C@H](c3ccccc3)OC(=O)[C@H]1[C@@H]2C(=O)N1CCc2cc(OC)c(OC)cc2C1 | 0.109 (inactive) | 0.629 | -2.17 | -1.71 (inactive) | 0.264 (inactive) | 0.948 (inactive) |
| C[C@H]1C2[C@H](Cc3ccccc3)NC(=O)[C@]23C(=O)N[C@H](Cc2ccccc2)C(=O)N2CCC[C@H]2C(=O)NC/C=C\C/C=C/C3[C@@H]2O[C@]12C (stereo partly specified) | 0.297 (inactive) | 0.192 | -0.227 | -6.27 (inactive) | -0.291 (inactive) | -0.104 (inactive) |
| C=CCOC(=O)[C@H]1[C@@H]2C(=O)O[C@@H](c3ccccc3)[C@@H](c3ccccc3)N2[C@@H](c2ccc(OCCOC(=O)[C@@H]3C[C@@H]4C(=O)N[C@@H](CC(C)C)C(=O)N4[C@@H]3c3ccc(O)cc3)cc2)[C@]12C(=O)Nc1ccccc12 | 1.25 (inactive) | 0.802 | -1.66 | -0.596 (inactive) | 0.659 (inactive) | 0.991 (inactive) |
| [N-]=[N+]=NCc1ccccc1C[C@]1(C(=O)N2CCCCC2)N=C(c2ccc(OCCCO)cc2)O[C@H]1c1ccccc1N=[N+]=[N-] | 0.113 (inactive) | 0.694 | -1.95 | 0.766 (inactive) | -0.273 (inactive) | -0.448 (inactive) |
| CC(C)OC(=O)C=C1C[C@@H](c2ccccn2)O[C@@H](c2ccccn2)O1 | 1.4 (inactive) | -0.0957 | -0.929 | -5.67 (inactive) | 0.367 (inactive) | 0.129 (inactive) |
| CCS[C@H]1[C@@H](C(=O)O)[C@H](c2ccc(C)cc2)N(S(=O)(=O)c2ccc(C)cc2)[C@@H]1CC | 0.458 (inactive) | 0.327 | 0.184 | -2.35 (inactive) | -0.72 (inactive) | -0.307 (inactive) |
| COc1cc2c(cc1OC)CN(C(=O)[C@H]1[C@@H]3C(=O)O[C@@H](c4ccccc4)[C@@H](c4ccccc4)N3[C@@H](c3ccc(O)cc3)[C@]13C(=O)Nc1ccc(C#CCCO)cc13)CC2 | 0.22 (inactive) | 0.798 | -1.56 | -3.49 (inactive) | 0.113 (inactive) | 0.393 (inactive) |
| COc1cccc(-c2cccc(=O)o2)c1 | -0.256 (inactive) | 0.688 | 0.0459 | -2.09 (inactive) | 0.317 (inactive) | -0.169 (inactive) |
| COc1ccc(CCNC(=O)[C@@]2(Sc3ccc(C)cc3)CC(=O)N(C(C)C)[C@@H]2c2ccc(CO)cc2I)cc1 | 0.427 (inactive) | 0.368 | -1.01 | -2.89 (inactive) | 0.332 (inactive) | 0.404 (inactive) |
